Reference: PubChem BioAssay (NCATS)
Values joined by “and” are separate entries in the source; they are usually repeats but may differ in a detail not shown here. Equal entries are not always repeated. Records with an inconclusive call do not appear. Active and inactive are the calls of the source. Calls follow the shape of the dose curve; as a rule, active = well fitted curve in the direction sought with a large enough effect; inconclusive = small, poorly fitted or top-dose-only effect, or another doubt; inactive = no such curve, though single readings can be large; an effect the other way counts as inactive or inconclusive.

Experiments:
[1] = target: Cytochrome P450 3A7 (Homo sapiens) (UniProt P24462); assay: Cytochrome P450 family 3 subfamily A member 7 (CYP3A7) small molecule antagonists: luciferase biochemical qHTS assay (AID 1963596); also: nearly all actives have a fitted effect of over 40% in size; as to activity change, negative = inhibition: % is scaled to controls: 0 for no effect and ±100 for the full control effect
How it was run: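 Luminescence read-out (relative luminescence units) after 20 min with detection reagent, which stops the reaction. Enzyme, proluciferin substrate and compound preincubated 10 min, RT; NADPH regeneration system then started 1 h reaction. Ketoconazole as positive control.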

[2] = Viability qHTS for spleen associated tyrosine kinase inhibitor (SYKi) naive MV4-11 cells (AID 1963823); also: nearly all actives have a fitted effect of over 40% in size
How it was run: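 Viability of MV4-11 AML cells lacking prior SYK inhibitor exposure is scored by CellTiter-Glo luminescence following 72 hr compound incubation at 37 C, 5% CO2, seeded at 500 cells per well.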

[3] = Cellular viability qHTS for adrenocortical cancer (ACC) cell line SW-13 (AID 1963989); conditions: SW-13 ACC cells viability, CellTiter-Glo, 48 h; activity (max response): hits give low values; also: nearly all actives have a fitted effect of over 65% in size;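 as to activity (max response): cells grown in serum-free medium with ITS supplement; % is scaled to controls: 0 for no effect and ±100 for the full control effect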
How it was run: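 SW-13 cells in ITS-supplemented serum-free DMEM were plated overnight, then exposed for 48 h at 37C to compound titrations (up to 46 uM final). Viability was read by CellTiter-Glo luminescence; four-parameter logistic fits gave IC50 and efficacy.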

[4] = Cellular viability qHTS for adrenocortical cancer (ACC) cell line NCI-H295R (AID 1963990); also: nearly all actives have a fitted effect of over 60% in size;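 as to activity change, negative = viability loss: 0% = DMSO only wells and -100% = full killing with cytotoxic reference compound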
How it was run: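 Luminescent ATP read-out (CellTiter-Glo, 20 min RT) after 48 h drug exposure of NCI-H295R cells; a titration up to 46 uM final. Data normalized to doxorubicin (100% inhibition) and DMSO (0%); 4-parameter fit gives IC50, max response.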

[5] = Viability qHTS for spleen associated tyrosine kinase inhibitor (SYKi) drug resistant MV4-11 cells (AID 1963824); also: nearly all actives have a fitted effect of over 35% in size
How it was run: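 CellTiter-Glo luminescence, read 10 min after reagent addition, reports viability after a 72 hr compound exposure. Cells are an MV4-11 line made resistant to SYK inhibition, seeded at 500 per well onto compound-containing plates.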

[6] = Quantitative highthroughput screen to assess conditional lethalithy of NOMO1 cells grown in RPMI1640 with untreated serum (RPMI+s) (AID 1963876); also: nearly all actives have a fitted effect of over 35% in size
How it was run: (§1)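 Each medium arm—HPLM with 10% dialyzed FBS, or RPMI1640 with 5 mM glucose and 10% untreated or dialyzed FBS—was screened against an 11-point, 3-fold compound titration for 48 h at 37 °C, with CellTiter-Glo luminescence as endpoint.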

[7] = Quantitative highthroughput screen to assess conditional lethalithy of P12 Ichikawa cells grown in Human Plasma-Like Medium with dialyzed fetal bovine serum (HPLM+ds) (AID 1963879); conditions: Potency: viability; also: nearly all actives have a fitted effect of over 35% in size
How it was run: as §1

[8] = Quantitative highthroughput screen to assess conditional lethalithy of SEM cells grown in RPMI1640 with unreated serum (RPMI+s) (AID 1963883); also: nearly all actives have a fitted effect of over 35% in size
How it was run: as §1
Potency is read from the fitted curve at half-maximal effect.

Sequence of Cytochrome P450 3A7 (Homo sapiens) (P24462 whole entry, looked up): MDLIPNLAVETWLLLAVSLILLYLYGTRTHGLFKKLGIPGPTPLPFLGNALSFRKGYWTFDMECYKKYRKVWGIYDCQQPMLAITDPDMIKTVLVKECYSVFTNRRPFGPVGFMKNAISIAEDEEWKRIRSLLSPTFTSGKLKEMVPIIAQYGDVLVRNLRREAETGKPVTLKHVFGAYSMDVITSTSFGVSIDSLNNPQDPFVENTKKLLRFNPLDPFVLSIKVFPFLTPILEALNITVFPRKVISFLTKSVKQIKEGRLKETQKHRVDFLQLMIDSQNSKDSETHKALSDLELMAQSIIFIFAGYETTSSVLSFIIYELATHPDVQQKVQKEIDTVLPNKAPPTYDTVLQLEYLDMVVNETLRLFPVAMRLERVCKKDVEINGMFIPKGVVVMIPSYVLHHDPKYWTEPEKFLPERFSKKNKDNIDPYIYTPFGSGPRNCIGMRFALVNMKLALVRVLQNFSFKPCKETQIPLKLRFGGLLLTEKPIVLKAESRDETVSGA

CCN1CCC[C@H]1CNC(=O)c1cc(S(N)(=O)=O)ccc1OC
inactive: Potency [1] | Potency [2] | activity (max response) [3] 6.63% | Potency [4]

OC[C@H]1O[C@@H]2O[C@H]3[C@H](O)[C@@H](O)[C@@H](O[C@H]4[C@H](O)[C@@H](O)[C@@H](O[C@H]5[C@H](O)[C@@H](O)[C@@H](O[C@H]6[C@H](O)[C@@H](O)[C@@H](O[C@H]7[C@H](O)[C@@H](O)[C@@H](O[C@H]8[C@H](O)[C@@H](O)[C@@H](O[C@H]1[C@H](O)[C@H]2O)O[C@@H]8CO)O[C@@H]7CO)O[C@@H]6CO)O[C@@H]5CO)O[C@@H]4CO)O[C@@H]3CO
inactive: Potency [1] | Potency [2] | activity (max response) [3] -1.71% | Potency [4]

CCN(CC)CC1CCCCN1CC(=O)N1c2ccccc2C(=O)Nc2cccnc21 (configuration not stated)
inactive: Potency [1] | Potency [2] | activity (max response) [3] -3.91% | Potency [4]

CCCCCCCCOc1ccc(C(=O)c2ccccc2)c(O)c1
inactive: Potency [1] | Potency [2] | Potency [4]

Nc1nc(N)c(N=O)c(OCC2CCCCC2)n1
active: Potency [5] 8.2 µM and 8.33 µM
inactive: Potency [1]

CCOc1cc(C(C)(C)C)ccc1C1=NC(C)(c2ccc(Cl)cc2)C(C)(c2ccc(Cl)cc2)N1C(=O)N1CCN(CCCS(C)(=O)=O)CC1 (configuration not stated)
active: Potency [1] 2.82 µM | Potency [5] 9.2 µM

CN(C)CCN1CCN(c2cccc(Cl)c2)C1=O
inactive: Potency [1] | Potency [2] | Potency [4]

CC(C)c1cc2c(cc1S(=O)(=O)O)[C@@]1(C)CCC[C@@](C)(C(=O)O)[C@@H]1CC2
inactive: Potency [1] | Potency [2] | activity (max response) [3] 15.8% | Potency [4]

CN(C)C/C=C(/c1ccc(Br)cc1)c1cccnc1
inactive: Potency [1] | Potency [2] | activity (max response) [3] 3.23% | Potency [4]

CCC(C(=O)O)c1ccc(N2Cc3ccccc3C2=O)cc1 (configuration not stated)
inactive: Potency [1] | Potency [2] | activity (max response) [3] 5.42% | Potency [4]

COc1cc(C(=O)N2CCOCC2)cc(OC)c1OC
inactive: Potency [1] | Potency [2] | activity (max response) [3] 1.89% | Potency [4]

Nc1c2c(nc3ccccc13)CCCC2O (configuration not stated)
inactive: Potency [1] | Potency [2] | activity (max response) [3] 13% | Potency [4]

Cc1cc(C(C)(C)C)c(O)c(C(C)(C)C)c1
inactive: Potency [1] | Potency [2]
active: Potency [4] 25.9 µM

CN1C[C@@H]2C[C@H]1CN2c1cc2c(cc1F)c(=O)c(C(=O)O)cn2C1CC1
inactive: Potency [1] | Potency [2] | activity (max response) [3] -2.55% | Potency [4]

CCCCN=C(N)NC(=N)N
inactive: outcome [1] | Potency [2] | activity (max response) [3] 17.9% | Potency [4]

CCCCCC(N)=O
inactive: Potency [1] | Potency [2] | activity (max response) [3] 5.46% | Potency [4]

CN(N=O)C(=O)N[C@@H]1[C@@H](O)[C@H](O)[C@@H](CO)O[C@@H]1O
inactive: Potency [1] | Potency [2] | Potency [4]

CC12CCC(CC1)C(C)(C)O2
inactive: Potency [1] | Potency [2] | activity (max response) [3] 13.8% | Potency [4]

CCCCC(O)/C=C(C)/C=C/C=C/C(=O)N1CCCC1=O (configuration not stated)
inactive: Potency [1] | Potency [2] | activity (max response) [3] 10.5% | Potency [4]

CN(C)C(=O)Oc1ccc[n+](C)c1
inactive: Potency [1] | Potency [2] | Potency [4]

CC(=O)OCC(=O)Nc1cc(C#N)cc(NC(=O)COC(C)=O)c1Cl
inactive: Potency [1] | Potency [2] | activity (max response) [3] -0.531% | Potency [4]

COc1ccc(CN(CCN(C)C)c2ccccn2)cc1
inactive: Potency [1] | activity (max response) [3] 2.63% | Potency [4]
active: Potency [2] 16.8 µM

CC1CN(c2cc3c(cc2F)c(=O)c(C(=O)O)cn3-c2ccc(F)cc2F)CCN1 (configuration not stated)
inactive: activity change, negative = inhibition [1] 17% [at 4.83 µM] | viability (% of control) [2] 91.3% [at 4.97 µM] | activity change, negative = viability loss [4] 1.32% [at 3.81 µM]

CCOC(=O)c1ccc(NC(=O)CN2CCCCC2)cc1
inactive: Potency [1] | Potency [2] | Potency [4]

CCCSc1ccc2nc(NC(=O)OC)[nH]c2c1
inactive: Potency [1]
active: Potency [2] 0.668 µM | Potency [3] 0.366 µM | Potency [4] 0.82 µM

N[C@H]1C(O)O[C@H](CO)[C@@H](O)[C@@H]1O (some centres not stated)
inactive: Potency [1] | Potency [2] | activity (max response) [3] -3.76% | Potency [4]

CCc1cccc(CC)c1NC(=O)CN(CC(=O)O)CC(=O)O
inactive: Potency [1] | Potency [2] | activity (max response) [3] 1.3% | Potency [4]

C#CCC(Cc1cnc2nc(N)nc(N)c2n1)c1ccc(C(=O)N[C@@H](CCC(=O)O)C(=O)O)cc1 (some centres not stated)
inactive: Potency [1]
active: Potency [5] 0.0021 µM | Potency [6] 0.187 µM | Potency [7] 0.0372 µM | Potency [8] 0.059 µM | Potency [3] 0.0355 µM | Potency [4] 0.0158 µM

CC(=O)OC[C@H]1O[C@@H](OC(C)=O)[C@H](OC(C)=O)[C@@H]1OC(C)=O
inactive: Potency [1] | Potency [5] | activity (max response) [3] 10.4%
